Records with an inconclusive call do not appear. Values without a mark were called inactive. The source made the active and inactive calls. Unless noted, calls come from the whole dose curve; as a rule, active = well fitted curve in the direction sought with a large enough effect in the repeat runs; inconclusive = weak or mixed curves; inactive = no such curve, though single readings can be large; an effect the other way counts as inactive or inconclusive.

Experiment [1] concerns the target Retinoic acid receptor RXR-alpha (Homo sapiens) (UniProt P19793). Nature of the experiment: qHTS assay to identify small molecule agonists of the RXR signaling pathway (AID 1159527; calls by dose curve; note: nearly all actives have a fitted effect of over 35% in size). Summed up: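 Agonist-mode beta-lactamase reporter assay: HEK 293T RXR-alpha-UAS-bla cells treated 16 hr at 37 C with compounds, 9-cis retinoic acid as positive control. LiveBLAzer FRET substrate, 405 nm excitation, 460/530 nm emission.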

Experiment [2] can be described thus: qHTS assay to identify small molecule agonists of the RXR signaling pathway - cell viability counter screen (AID 1159529). Note: series mostly up to about 77 µM; nearly all actives have a fitted effect of over 50% in size. Summed up:
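CellTiter-Glo luminescence gave viability in the wells also read for beta-lactamase. Cells (RXR-alpha-UAS-bla HEK 293T, 2% charcoal-stripped FBS medium) had 5 hr plating, then 16 hr compound exposure at 37 C; tetraoctyl ammonium bromide served as positive control.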

The nature of experiment [3]: qHTS assay to identify small molecule antagonists of the estrogen related receptor (ERR) signaling pathway from Tox21 library - cell viability counter screen (AID 1224834). Note: nearly all actives have a fitted effect of over 30% in size. Note: potency is the fitted concentration of half-maximal effect. Summed up: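 Compounds in DMSO were pinned onto ERR cells that had been incubated for 6 h, and the plates were held at 37 C for 17.5 h. CellTiter-Fluor reagent was then added and fluorescence was measured after 30 min.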
A general note: Quantitative high-throughput screening tests each substance at several concentrations.

The target of experiment [4] is Luciferin 4-monooxygenase (Photinus pyralis) (UniProt P08659). Nature of the experiment: qHTS assay to identify small molecule inhibitors of firefly luciferase (AID 1224835). Note: nearly all actives have a fitted effect of over 25% in size. Note: potency is the fitted concentration of half-maximal effect. Summed up:
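Biochemical qHTS: compounds run as interplate titrations against purified firefly enzyme, with D-luciferin and ATP each at its KM concentration. Light output recorded by CCD imaging.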

A short description of experiment [5]: qHTS assay to identify small molecule antagonists of the constitutive androstane receptor (CAR) signaling pathway - cell viability counter screen (AID 1224837). Note: series mostly up to about 92 µM; nearly all actives have a fitted effect of over 45% in size. In outline: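 Cells are seeded, rested 4 hr at 37 C/5% CO2, dosed with compound (15-point series) and 50 nM CITCO, incubated a further 23 hr, and then CellTiter-Fluor reagent is added before fluorescence is read. The line is HepG2 with stable hCAR and CYP2B6-2.2kb.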

The nature of experiment [6]: qHTS assay to identify small molecule antagonists of the estrogen related receptor signaling pathway with the pleiotropic PPARgamma coactivator (PGC) from Tox21 10K library - cell viability counter screen (AID 1224840; active = well fitted cell-killing curve with a large enough effect in the repeat runs, not every such curve was filed as active; note: nearly all actives have a fitted effect of over 40% in size). In outline:
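Cell viability is measured by CellTiter-Fluor fluorescence in PGC/ERR cells that receive compounds after a 6-hour attachment period and are then incubated 17.5 hours at 37 C.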

Experiment [7] can be described thus: qHTS assay to identify small molecule antagonists of the estrogen related receptor signaling pathway with the pleiotropic PPARgamma coactivator (PGC) from Tox21 10K library (AID 1224841; call rule not given here; note: series mostly up to about 92 µM; actives are mostly falling curves and most rising ones were filed inactive; nearly all actives have a fitted effect of over 50% in size). In outline:
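Cells stably carrying the PGC/ERR reporter, seeded at 2,000 per well, received pin-transferred compounds 6 h post-plating. Exposure lasted 18 h at 37 C. Signal: One-Glo luminescence.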

Experiment [8] can be described thus: qHTS assay to identify small molecule agonists of the estrogen related receptor signaling pathway with the pleiotropic PPARgamma coactivator (PGC) from Tox21 10K library (AID 1224842). Note: nearly all actives have a fitted effect of over 15% in size. Summed up: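 PGC/ERR reporter cell line, 2,000 cells per well, incubated 6 h at 37 C before 23 nL compound in DMSO was added. After 18 h at 37 C, One-Glo luminescence read following 30 min at room temperature.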

The nature of experiment [9]: qHTS assay to identify small molecule agonists of the constitutive androstane receptor (CAR) signaling pathway - cell viability counter screen (AID 1224836). Note: series mostly up to about 92 µM; nearly all actives have a fitted effect of over 45% in size. In outline:
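Cell viability multiplexed with the CAR agonist screen: CellTiter-Fluor fluorescence after 23 hr at 37 C. HepG2-CYP2B6-hCAR cells got compounds at 15 concentrations with PK11195 at 0.75 uM final.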

Experiment [10] addresses Nuclear receptor subfamily 1 group I member 3 (Homo sapiens) (UniProt Q14994). Nature of the experiment: qHTS assay to identify small molecule antagonists of the constitutive androstane receptor (CAR) signaling pathway (AID 1224838).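 Note: HepG2 cells stably expressing hCAR with CYP2B6 luciferase reporter stimulated by CITCO; nearly all actives have a fitted effect of over 40% in size.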 Note: potency is the fitted concentration of half-maximal effect. In outline: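 Luminescence from a CYP2B6-2.2kb promoter reporter in hCAR-expressing HepG2 cells reflects CAR signaling. Cells received compounds at 15 concentrations and 50 nM CITCO (final), then incubated 24 h at 37 C/5% CO2.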

A short description of experiment [11]: qHTS assay to identify small molecule antagonists of the retinoid acid receptor (RAR) signaling pathway - cell viability counter screen (AID 1159551). Note: nearly all actives have a fitted effect of over 35% in size. In outline:
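ATP-based viability, C3RL4 cells, 6 h at 37 C with 1 uM final retinol co-added after compound; luminescence read 30 min post CellTiter-Glo, RT.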

Experiment [12] can be described thus: qHTS assay to identify small molecule antagonists of the retinoic acid receptor (RAR) signaling pathway (AID 1159552; note: nearly all actives have a fitted effect of over 50% in size). In outline: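 Luminescent RARE reporter read-out in C3RL4 cells: 6 hr co-treatment at 37 C of test compounds with retinol at 1 uM final. Cells plated overnight beforehand; luciferase reagent incubated 30 min at room temperature before reading.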

A short description of experiment [13]: qHTS assay to identify small molecule agonists of the retinoic acid receptor (RAR) signaling pathway (AID 1159553). Summed up: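 Quantitative high-throughput format: the Tox21 10K library was tested on C3RL4 RARE-luciferase cells for 6 hr at 37 C and 5% CO2, with luminescence measured after a 30 min room-temperature reagent step.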
The nature of experiment [14]: qHTS assay to identify small molecule antagonists of the estrogen related receptor (ERR) signaling pathway - cell viability counter screen (AID 1224818). Note: series mostly up to about 46 µM. Summed up:
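Quantitative high-throughput viability counter screen in ERR cells. Compounds (DMSO) incubated 17.5 h at 37 C; read-out was CellTiter-Fluor fluorescence.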

Experiment [15] can be described thus: qHTS assay to identify small molecule antagonists of the estrogen related receptor signaling pathway with the pleiotropic PPARgamma coactivator (PGC) cell viability counter screen (AID 1224822; note: series mostly up to about 46 µM). In outline: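 Cytotoxicity in the PGC/ERR cell line is assessed with CellTiter-Fluor, read as fluorescence intensity 30 min after reagent addition, following 17.5 h compound treatment at 37 C.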

Experiment [16] has as its target Nuclear receptor subfamily 1 group I member 3 (Homo sapiens) (UniProt Q14994). Kind of experiment: qHTS assay to identify small molecule agonists of the constitutive androstane receptor (CAR) signaling pathway (AID 1224839).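 Note: HepG2 cells stably carrying human CAR and a CYP2B6 luciferase reporter; series mostly up to about 92 µM; nearly all actives have a fitted effect of over 15% in size.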 In outline:
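Luminescent ONE-Glo read-out after 24 hr, 37 C exposure of double-stable HepG2-CYP2B6-hCAR reporter cells to a 15-point compound series, in the presence of 0.75 uM PK11195 (final).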

Experiment [17] can be described thus: qHTS assay to identify small molecule agonists of the estrogen related receptor (ERR) signaling pathway (AID 1224820). Summed up:
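Following a 6 h settling period, 2,000 ERR cells per well receive DMSO-dissolved compounds by pin tool and incubate 18 h at 37 C; agonist activity is scored from One-Glo luminescence read 30 min post-addition.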

Experiment [18] concerns estrogen-related receptor alpha (ERRalpha) with PGC-1alpha coactivator, human. Nature of the experiment: qHTS assay to identify small molecule antagonists of the estrogen related receptor signaling pathway with the pleiotropic PPARgamma coactivator (PGC) (AID 1224821; calls by dose curve;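 note: series mostly up to about 46 µM; lower luminescence signal means antagonism of PGC/ERR signalling; nearly all actives have a fitted effect of over 50% in size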). In outline: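 Screening used NTP's PGC/ERR cells, dosed via pin tool with compound in DMSO alongside positive and negative controls. After 18 h at 37 C, One-Glo reagent sat 30 min at room temperature before luminescence detection.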

Experiment [19] in a line: qHTS assay to identify small molecule agonists of the estrogen related receptor signaling pathway with the pleiotropic PPARgamma coactivator (PGC) (AID 1224823). In outline: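 In this quantitative high-throughput screen, an 18 h, 37 C treatment of PGC/ERR cells with compounds in DMSO preceded a One-Glo luminescence read taken after 30 min at room temperature.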
Experiment [20] can be described thus: qHTS assay to identify small molecule antagonists of the estrogen related receptor (ERR) signaling pathway (AID 1224819). Summed up: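 ERR reporter cell line (NTP) plated at 2,000 cells/well, settled 6 h at 37C/5% CO2, then exposed to LOPAC compounds for 18 h at 37C. One-Glo luciferase luminescence read after 30 min at room temperature.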

Sequence of Luciferin 4-monooxygenase (Photinus pyralis) (P08659 whole entry, looked up): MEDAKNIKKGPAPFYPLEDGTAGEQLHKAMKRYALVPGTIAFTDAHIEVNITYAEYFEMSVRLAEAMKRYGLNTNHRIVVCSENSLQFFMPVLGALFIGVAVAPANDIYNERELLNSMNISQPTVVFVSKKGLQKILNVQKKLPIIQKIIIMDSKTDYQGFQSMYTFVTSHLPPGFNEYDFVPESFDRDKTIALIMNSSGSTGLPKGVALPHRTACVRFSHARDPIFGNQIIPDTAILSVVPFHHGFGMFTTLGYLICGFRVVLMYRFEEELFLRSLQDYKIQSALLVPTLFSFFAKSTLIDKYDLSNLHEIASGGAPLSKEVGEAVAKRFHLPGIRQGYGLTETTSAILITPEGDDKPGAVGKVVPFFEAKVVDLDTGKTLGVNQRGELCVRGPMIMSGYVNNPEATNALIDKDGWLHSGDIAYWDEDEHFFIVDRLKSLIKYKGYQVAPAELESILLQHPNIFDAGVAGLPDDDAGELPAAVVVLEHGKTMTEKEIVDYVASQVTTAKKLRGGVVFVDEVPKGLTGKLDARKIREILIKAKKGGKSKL
Sequence of Retinoic acid receptor RXR-alpha (Homo sapiens) (P19793 whole entry, looked up): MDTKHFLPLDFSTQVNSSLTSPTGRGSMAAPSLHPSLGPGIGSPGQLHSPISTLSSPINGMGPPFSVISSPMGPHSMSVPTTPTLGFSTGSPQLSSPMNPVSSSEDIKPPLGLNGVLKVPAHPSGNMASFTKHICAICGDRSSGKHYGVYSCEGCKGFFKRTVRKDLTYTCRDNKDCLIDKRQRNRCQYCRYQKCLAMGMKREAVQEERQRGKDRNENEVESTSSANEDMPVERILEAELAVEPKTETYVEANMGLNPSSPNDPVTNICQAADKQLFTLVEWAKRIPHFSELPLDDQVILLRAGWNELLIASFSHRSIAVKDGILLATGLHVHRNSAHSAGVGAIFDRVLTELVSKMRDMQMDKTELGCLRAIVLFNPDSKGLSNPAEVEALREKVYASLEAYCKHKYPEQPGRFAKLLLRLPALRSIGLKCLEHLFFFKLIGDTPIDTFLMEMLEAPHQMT
Sequence of Nuclear receptor subfamily 1 group I member 3 (Homo sapiens) (Q14994 whole entry, looked up): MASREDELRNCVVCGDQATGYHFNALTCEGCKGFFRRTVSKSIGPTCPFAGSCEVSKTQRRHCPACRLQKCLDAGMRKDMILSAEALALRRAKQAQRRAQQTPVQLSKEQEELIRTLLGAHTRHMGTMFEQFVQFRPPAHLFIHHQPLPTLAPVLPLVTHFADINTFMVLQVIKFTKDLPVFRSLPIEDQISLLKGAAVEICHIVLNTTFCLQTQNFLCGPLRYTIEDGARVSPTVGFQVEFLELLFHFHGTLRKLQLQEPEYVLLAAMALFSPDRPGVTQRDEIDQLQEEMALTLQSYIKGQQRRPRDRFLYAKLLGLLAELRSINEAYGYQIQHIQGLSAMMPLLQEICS

On to `CC(=O)O[C@H](CC(=O)[O-])C[N+](C)(C)C`, for which the Potency result in [1], in [2], in [3], in experiment [4], in experiment [7] and in experiment [8] was “inactive” each time. Besides, the compound was classed as inactive in [5] and in experiment [6].
On to `c1ccc(CCCc2ccccn2)cc1`, for which the Potency entry in [1], in experiment [2], in experiment [3], in [10] and in experiment [7] was “inactive” each time. In addition, in experiment [4], the Potency was 31.7 µM (active). Further, the call in experiment [9], in [5] and in experiment [6] was inactive.
Turning to `NC(=O)c1ncn([C@@H]2O[C@H](CO)[C@@H](O)[C@H]2O)c1O`, the Potency entry in experiment [2], in [12], in experiment [13], in experiment [3], in experiment [4] and in experiment [10] was “inactive” in each case. Besides, in [16], the Potency entry was “inactive”. The call in experiment [11], in experiment [14], in [15], in experiment [9], in experiment [5] and in experiment [6] was inactive.
As to `CCC(=O)c1cccc(Cl)c1`, the Potency entry in experiment [1], in experiment [12], in experiment [13], in [3] and in experiment [4] was “inactive” throughout. Further, the call in experiment [11], in experiment [5] and in [6] was inactive.
On to `Cc1c(C)n(CCN(C)C)c2ccc(C(=O)OCCN(C)C)cc12`, for which the Potency entry in experiment [1], in experiment [12], in experiment [13], in experiment [3], in experiment [4] and in [16] was “inactive” in each case. The Potency result in experiment [8] was “inactive”. Moreover, the Potency in experiment [10] is 29.8 µM (active).
For the compound `CC(=O)NC(Cc1ccccc1)C(=O)O` (stereo not given), the Potency result in [2], in [12], in experiment [13], in [3], in experiment [4] and in experiment [10] was “inactive” in each case. Besides, the Potency entry in experiment [16] was “inactive”. For the same compound, the compound was called inactive in experiment [11], in experiment [9], in experiment [5] and in [6].
For `c1cc(CN2CCCCC2)cc(OCCCNc2nc3ccccc3s2)c1`, the Potency result in [2], in [12], in experiment [13], in experiment [4], in experiment [10] and in [16] was “inactive” in each case. Further, the Potency entry in experiment [7] and in [8] was “inactive” throughout. Also, the compound was called inactive in experiment [11], in experiment [14], in experiment [17], in [18], in experiment [19] and in experiment [6]. Moreover, the Potency in experiment [3] was 29.8 µM (active).
Turning to `OCc1ccccn1`, the Potency entry in experiment [1], in [3], in experiment [4], in experiment [7] and in experiment [8] was “inactive” each time. Moreover, the result in experiment [11], in [9], in experiment [5] and in experiment [6] was inactive.
As to `C1C2OC2C2C1C1CC2C2OC12` (stereo not given), the Potency result in experiment [1], in experiment [12], in experiment [13], in experiment [3], in [4] and in experiment [10] was “inactive” each time. The Potency result in [16] is “inactive”. Also, the result in experiment [11], in [9], in experiment [5] and in experiment [6] was inactive.
`C[C@H]1O[C@@H](n2cc(F)c(=O)[nH]c2=O)[C@H](O)[C@@H]1O`: the Potency entry in experiment [2], in [12], in experiment [13], in [3], in experiment [4] and in experiment [16] was “inactive” throughout. In addition, the Potency entry in experiment [7] is “inactive”. The call in [11], in experiment [14], in experiment [20], in experiment [17], in experiment [18] and in [15] was inactive. In addition, the call in experiment [19], in experiment [9], in [5] and in [6] was inactive.
On to `CN(C)C(=O)C(CCN1CCC(O)(c2ccc(Cl)cc2)CC1)(c1ccccc1)c1ccccc1`, for which the Potency entry in [2], in experiment [12], in [13], in experiment [4] and in [7] was “inactive” throughout. The outcome in [11], in experiment [14], in experiment [17], in [15] and in experiment [19] was inactive. Besides, the Potency in experiment [3] was 26.6 µM (active).
